Assay results taken from PubChem BioAssay (Tox21).
Records with an inconclusive call do not appear. Unmarked numbers belong to inactive results. Active and inactive are the calls of the source. The call rests on the fitted dose curve; in most records, active means well fitted cell-killing curve with a large enough effect in the repeat runs; inconclusive means weak or mixed curves, or effect the other way; inactive means flat fitted curve, though single readings scatter.

Test: qHTS assay to identify small molecule agonists of the sonic hedgehog signaling (Shh) pathway - cell viability counter screen (AID 1259366); further: nearly all actives have a fitted effect of over 50% in size
Conditions: NIH/3T3 Gli1-Luc viability, CellTiter-Fluor, 24 h; series mostly up to 92.4 µM; viability change, negative = cytotoxic: at the top concentration
From the text: National Center for Advancing Translational Sciences [NCATS]
NIH Chemical Genomics Center [NCGC]
U.S. Environmental Protection Agency [EPA]
National Institutes of Environmental Health Sciences [NIEHS]
National Toxicology Program [NTP]
U.S. Food and Drug Administration [FDA]
The sonic hedgehog (Shh) pathway is essential for normal embryonic development. Dysregulation of the Shh pathway can cause severe developmental defects in organs. Therefore chemicals that interfere with the pathway are potential developmental toxicants. A cell line designated 3T3Gli1-Luc (DMB/OARSA/CFSAN/FDA, Laurel, MD), a NIH/3T3 derived clone containing stably integrated Gli1-Luc reporter is used to detect chemical interference of the Shh pathway, by changes in the expression of the firefly Luc gene under the control of the Gli1 transcriptional response element. This cell line was used to screen Tox21 libraries for identifying and prioritizing the potential developmental toxicants that interfere Shh pathway. The cytotoxicity of the compounds was tested in parallel by measuring the cell viability using CellTiter-Fluor assay system (Promega, Madison, WI) in the same wells.
Tox21 Assay Protocol Summary:
3T3 Gli1-Luc cells were dispensed at 2,000 per well in 5uL of culture medium into white solid bottom 1536-well plates (Greiner Bio-One, Monroe, NC) using a Multidrop Combi (Thermo Scientific, Waltham, MA) dispenser. The assay plates were incubated at 37 C and 5% CO2 for 4hr, and then 23nL of compounds dissolved in DMSO and positive control were transferred using a Pintool station (Wako, San Diego, CA). The assay plates were incubated at 37C and 5% CO2 for 24hr. For viability read, after 23hr of compound treatment, 1uL of CellTiter-Fluor reagent (Promega Corporation, Madison, WI) was added to each well of the assay plates using Flying Reagent Dispenser (FRD, Aurora Discovery, San Diego, CA) and incubated the assay plates at 37C for 1hr. The fluorescence signal was quantified using a ViewLux plate reader (Perkin Elmer, Shelton, CT).
On the % scale 0 is the no-effect control and ±100 the full control effect; potency means the concentration at half of the fitted maximal effect.

SMILES	viability change, negative = cytotoxic	Potency
CC(C)(C)C(=O)OCOC(=O)C1N2C(=O)CC2S(=O)(=O)C1(C)C (stereo not given)	0.826% [at 42.5 µM]	
Cc1cc2c(cc1C(F)(F)F)N(C(=O)Nc1ccc(Oc3cccnc3C)nc1)CC2	8.6%	
CSc1ccc(C(=O)c2[nH]c(=O)[nH]c2C)cc1	0.74% [at 42.5 µM]	
[Cl][Au]([Cl])[Cl]		3.86 µM (active)
CN(C)c1ccc(C2(c3ccc(N(C)C)cc3)OC(=O)c3cc(N(C)C)ccc32)cc1	11.6%	
Nc1ccc(N)c2ccccc12		61.1 µM (active)
CC1=NC(C)OC1C (stereo not given)	-7.58%	
NC(=O)N1C(=O)C(C(=O)c2cc(Cl)cs2)c2cc(F)c(Cl)cc21 (stereo not given)		27.3 µM (active)
O=C(O)c1ccc(Cl)c(Cl)c1	-3.46%	
CCCCCCCCCCn1cc[n+](CCCCCCCCCC)c1C		27.3 µM (active)
CCN(C(=O)c1cc(C)cc(OC[C@H](C)Nc2ccncc2)c1)C(C)C	-4.61% [at 42.5 µM]	
COc1cc(-c2nc(NC(=O)c3cc4cc(C)cc(C)c4n3CC(=O)O)sc2CCC2CCCCC2)c(OC)cc1Cl	24.2%	
Cc1onc(-c2c(Cl)cccc2Cl)c1C(=O)N[C@@H]1C(=O)N2[C@@H]1SC(C)(C)[C@@H]2C(=O)O	-7.31% [at 42.5 µM]	
O=C(c1ccc(F)cc1)C1CCN(CCn2c(=O)[nH]c3ccccc3c2=O)CC1	-20.9% [at 42.5 µM]	
CCCCC(CC)COC(=O)c1ccccc1C(=O)O (stereo not given)	1.5%	
CC(C)(C)C(=O)OCOC(=O)[C@@H]1N2C(=O)[C@@H](NC(=O)[C@H](N)c3ccccc3)[C@H]2SC1(C)C	1.46% [at 42.5 µM]	
NNC(=O)c1cccc(C(=O)NN)c1	1.73%	
c1cc(C(c2ccc(OCC3CO3)cc2)c2ccc(OCC3CO3)cc2)ccc1OCC1CO1 (stereo not given)		61.1 µM (active)
C=C(C)C(=O)OCC[N+](C)(C)C	-14.6%	
CCOC(=O)/C=C(C)/C=C/C=C(C)/C=C/c1c(C)cc(OC)c(C)c1C	10.1% [at 42.5 µM]	

SMILES	viability change, negative = cytotoxic	Potency
CC(C)=CCOc1ccc(/C=C/C(=O)c2ccc(OCC=C(C)C)cc2OCC(=O)O)cc1	7.17% [at 42.5 µM]	
Clc1ccc(C(Cn2ccnc2)OCc2ccc(Sc3ccccc3)cc2)c(Cl)c1 (stereo not given)	1.66% [at 42.5 µM]	
CO[Si](CCCNc1ccccc1)(OC)OC	3.47%	
Nc1c(Cl)cc(Cl)cc1Cl	-3.36%	
Clc1ccccc1C(c1ccccc1)(c1ccccc1)n1ccnc1		13.7 µM (active)
O=C(NOCC1CC1)c1ccc(F)c(F)c1Nc1ccc(I)cc1Cl	-22.3% [at 42.5 µM]	
Cc1c(C)c2c(c(C)c1OC(=O)CCC(=O)O)CC[C@@](C)(CCC[C@H](C)CCC[C@H](C)CCCC(C)C)O2	3%	
COc1cccc(N)c1	0.0511%	
O=C1Cc2cc(CCN3CCN(c4nsc5ccccc45)CC3)c(Cl)cc2N1		23.7 µM (active)
C[n+]1ccn(Cc2ccccc2)c1	14.8%	
C=CC(=O)OCCn1c(=O)n(CCOC(=O)C=C)c(=O)n(CCOC(=O)C=C)c1=O		10.9 µM (active)
Oc1cc2ccccc2c2ccccc12		4.33 µM (active)
O=CC=C(c1ccccc1)c1ccccc1		49 µM (active)
CCc1oc2ccccc2c1C(=O)c1cc(Br)c(O)c(Br)c1	3.56% [at 42.5 µM]	
Cc1ccc(-n2nc(C(C)(C)C)cc2NC(=O)Nc2ccc(OCCN3CCOCC3)c3ccccc23)cc1	2.99% [at 42.5 µM]	
NC(=O)NS(=O)(=O)c1ccc(N)cc1	0.276% [at 42.5 µM]	
O=C(O)c1cc(O)c2c(c1)C(=O)c1cccc(O)c1C2=O	-21%	
O=c1cccccc1O		55.5 µM (active)
O=[N+]([O-])c1cc(Cl)c(Cl)c(Cl)c1Cl		24.2 µM (active)
CSc1ccc2c(c1)C(N1CCN(C)CC1)Cc1ccccc1S2 (stereo not given)		23.7 µM (active)
